This is a sample that favours compounds with a hit; in the whole collection about 3.5% have one here.
TEAD-YAP inh: TEAD-YAP interaction inhibition | HEK-TIYL cells, TEAD-Gal4/YAP UAS-luciferase luminescence | inhibition, % at 9.12 µM | 1.4% of 640,000 active | AID 1259422; in the data active = inhibition above about 32%;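 also: 0% = median of test compound wells and 100% = reference inhibitor wells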
MITF primary: blocks human microphthalmia-associated transcription factor | AID 1259374 | 0.91% of 650,000 active | O75030 | inhibition, % at 2.6 µM | AlphaScreen MITF homodimerization, bead proximity signal; in the data active = inhibition above about 50%;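 also: 0% = vehicle wells with protein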
GPR151 activ: activators of human GPR151 | activation, % at 11.2 µM | PathHunter beta-arrestin GPR151 cells, luminescence | 1% of 650,000 active | AID 1508602 | Q8TDV0; in the data active = activation above about 4.9%;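 also: 0% = median of compound wells and 100% = cells with positive control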
Target sequence (Q8TDV0 whole entry, looked up): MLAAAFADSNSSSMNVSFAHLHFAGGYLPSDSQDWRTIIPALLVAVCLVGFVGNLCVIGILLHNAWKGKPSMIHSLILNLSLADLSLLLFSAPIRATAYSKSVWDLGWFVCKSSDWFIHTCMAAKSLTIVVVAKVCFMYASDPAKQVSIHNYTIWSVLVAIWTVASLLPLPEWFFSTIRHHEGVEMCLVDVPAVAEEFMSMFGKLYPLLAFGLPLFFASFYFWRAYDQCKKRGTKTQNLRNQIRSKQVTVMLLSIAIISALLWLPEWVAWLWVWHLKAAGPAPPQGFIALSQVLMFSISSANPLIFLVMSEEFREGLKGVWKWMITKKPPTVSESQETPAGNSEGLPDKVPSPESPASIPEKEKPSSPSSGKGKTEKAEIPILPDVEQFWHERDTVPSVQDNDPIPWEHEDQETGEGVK
FBW7 activator: human FBW7 E3 ligase activation, primary screen; 0.13% of 650,000 active; normalized activity (activation), % at 26.1 µM; Q969H0; AlphaScreen FBW7–phospho-cyclin E peptide binding, activator screen; AID 1259310; in the data active = normalized activity above about 1.9%;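 also: purified mutant Fbw7 with reduced substrate affinity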
An asterisk follows results filed as active; ! = not confirmed by another sample.

O=C(NCc1ccccc1)Nc1ccc2c(c1)CCCN2C(=O)C1CC1 was read as TEAD-YAP inh 6.7, MITF primary -0.9, GPR151 activ 1.6 and FBW7 activator 0.2.
CC(C)N1CCN(Cc2cccn2-c2cccnc2)CC1CCO (stereo not drawn) was read as TEAD-YAP inh -5.0, MITF primary 1.9, GPR151 activ -0.5 and FBW7 activator 0.2.
Screening COc1ccc(NC(=O)Nc2ccc(C)cc2)c(OC)c1 returned TEAD-YAP inh -5.5, MITF primary 9.6, GPR151 activ -0.7 and FBW7 activator 1.1.
COc1ccc(-c2cc(C(=O)N3C(C)CCCC3C)[nH]n2)cc1 (stereo not drawn) was read as TEAD-YAP inh 0.8, MITF primary -10.4, GPR151 activ -1.0 and FBW7 activator -0.1.
`CCN(C(=O)/C=C/c1ccc(OC)cc1)c1ccccc1` gave TEAD-YAP inh -39.3, MITF primary -4.4, GPR151 activ 0.0 and FBW7 activator -0.1.
Screening CC(C)/C(O)=C(\C#N)c1nc2ccccc2n1C returned TEAD-YAP inh 1.0, MITF primary 4.7, GPR151 activ -1.8 and FBW7 activator 0.1.
For CCCn1c(SCC(=O)Nc2cccc(Br)c2)n[nH]c1=O the results were TEAD-YAP inh -5.2, MITF primary 5.4, GPR151 activ -1.5 and FBW7 activator -0.1.
Screening O=C(N/N=C/c1ccc(Br)cc1)C(=O)Nc1cccc(F)c1 returned TEAD-YAP inh -15.7, MITF primary -3.6, GPR151 activ 0.7 and FBW7 activator 0.0.
N#Cc1ccc(-c2nc(-c3c(F)cccc3F)no2)cc1 was read as TEAD-YAP inh -16.1, MITF primary 9.2, GPR151 activ 1.9 and FBW7 activator 0.5.
For CCOC(=O)C1=C(CN2CCC(C(N)=O)CC2)NC(=O)NC1c1cccs1 (stereo not drawn) the results were TEAD-YAP inh -1.3, MITF primary -8.9, GPR151 activ -1.2 and FBW7 activator 2.6*.
Screening CC(=O)c1cccc(NC(=O)Cn2nc(C(F)(F)F)c(Cl)c2C)c1 returned TEAD-YAP inh 2.2, MITF primary 17.7, GPR151 activ 1.3 and FBW7 activator 0.3.
CCN(CC)C(=O)C1CCCN(c2ccc([N+](=O)[O-])cc2[N+](=O)[O-])C1 (stereo not drawn) was read as TEAD-YAP inh 8.7, MITF primary -4.4, GPR151 activ 0.7 and FBW7 activator 0.0.
For O=C(C[n+]1cccc(Br)c1)c1cccc2ccccc12 the results were TEAD-YAP inh -8.3, MITF primary 7.5, GPR151 activ -1.6 and FBW7 activator 0.1.
Cc1cc2nccc(NC(=O)CSc3ccccc3)n2n1 was read as TEAD-YAP inh 3.5, MITF primary -12.3, GPR151 activ 2.7 and FBW7 activator 2.1*.
`O=[N+]([O-])c1ccc(Cl)cc1NC1CC1` gave TEAD-YAP inh 10.4, MITF primary -4.0, GPR151 activ 0.3 and FBW7 activator 0.0.
`Cc1nc2ccccn2c1-c1csc(Nc2ccc(Cl)cc2)n1` gave TEAD-YAP inh 43.6*, MITF primary 7.6, GPR151 activ 0.4 and FBW7 activator -0.1.
`CCS(=O)(=O)c1ncc(Cl)c(C(=O)Nc2ccccc2Br)n1` gave TEAD-YAP inh 36.3*, MITF primary -2.4, GPR151 activ 0.2 and FBW7 activator 0.0.
`COc1ccccc1NC(=O)CN1CCN(CC(=O)Nc2ccccc2OC)CC1` gave TEAD-YAP inh 0.4, MITF primary -29.1, GPR151 activ -1.5 and FBW7 activator 0.0.
For Cc1ccccc1C(=O)Nc1cc(Cl)c(Cl)cc1Cl the results were TEAD-YAP inh 1.3, MITF primary -7.2, GPR151 activ 1.0 and FBW7 activator 0.0.
Screening COc1ccc(C(NC(C)=O)c2c(O)ccc3ccccc23)cc1 (stereo not drawn) returned TEAD-YAP inh 62.2*, MITF primary -1.0, GPR151 activ 0.9 and FBW7 activator -0.2.
For Cc1ccc2c(c1)N(C)/C(=C/c1cccc[n+]1C)S2 the results were TEAD-YAP inh 55.0*, MITF primary 1.7, GPR151 activ 0.3 and FBW7 activator -0.2.
For CC(=O)Nc1ccc(SC(C)C(=O)NCCC2=CCCCC2)cc1 (stereo not drawn) the results were TEAD-YAP inh -7.4, MITF primary 14.9, GPR151 activ 0.1 and FBW7 activator 0.3.
Screening Nc1nc(C2CC2)c(Sc2sc(N)nc2C2CC2)s1 returned TEAD-YAP inh 34.8*, MITF primary 7.0, GPR151 activ 0.5 and FBW7 activator -0.2.
`CC(C)(C)c1ccccc1OCC(=O)Nc1nccs1` gave TEAD-YAP inh 4.8, MITF primary -13.3, GPR151 activ -1.0 and FBW7 activator 0.0.
COc1ccc(/C=N/NC(=O)c2cc(C)[nH]n2)c(OC)c1 was read as TEAD-YAP inh -13.4, MITF primary 20.8, GPR151 activ -1.8 and FBW7 activator 2.3*.
Screening O=C(Nc1ccc(OCc2ccccc2)cc1)c1ccc(CN2CCOCC2)cc1 returned TEAD-YAP inh 48.7*, MITF primary 6.6, GPR151 activ 1.1 and FBW7 activator 0.1.
CCOc1ccccc1NC(=O)c1cnc(N2CCN(c3ccccn3)CC2)c2ccccc12 was read as TEAD-YAP inh 55.2*, MITF primary 7.5, GPR151 activ 0.5 and FBW7 activator 0.0.
For COc1ccccc1C1CC(c2cccc(NS(C)(=O)=O)c2)=NN1C(=O)CCC(=O)O (stereo not drawn) the results were TEAD-YAP inh -3.4, MITF primary -4.9, GPR151 activ -1.0 and FBW7 activator -0.1.
For c1cc(-n2cnc(N3CCOCC3)n2)ccc1Nc1ncc2ccc(-c3cn[nH]c3)cc2n1 the results were TEAD-YAP inh 95.7*, MITF primary 18.2, GPR151 activ 0.0 and FBW7 activator 1.0.
`CCOC(=O)/C(C#N)=C/Nc1ccccc1NS(=O)(=O)c1cccc(C(C)=O)c1` gave TEAD-YAP inh -5.9, MITF primary -1.1, GPR151 activ 1.9 and FBW7 activator 0.1.
`c1ccc(Nc2nc(Nc3ccc4ncccc4c3)nc3c2ncn3-c2ccccc2)cc1` gave TEAD-YAP inh 42.1*, MITF primary 7.1, GPR151 activ -2.1 and FBW7 activator 0.8.
COc1cc(NS(=O)(=O)c2ccc(-c3cc(C)no3)cc2)cc(OC)c1OC was read as TEAD-YAP inh 60.5*, MITF primary 13.8, GPR151 activ 1.6 and FBW7 activator 1.0.
`CCc1cc(OCCCNCCN2CCOCC2)ccc1Cl` gave TEAD-YAP inh -6.8, MITF primary 48.4, GPR151 activ -1.1 and FBW7 activator 0.1.
For O=C(CSc1nc2ccccc2n1S(=O)(=O)c1ccc(Br)cc1)Nc1ccccc1C(F)(F)F the results were TEAD-YAP inh -13.5, MITF primary 9.8, GPR151 activ 0.2 and FBW7 activator 0.6.

Assay outcomes deposited in PubChem by The Scripps Research Institute Molecular Screening Center.
